# Results: the supplement of paper PMC3334620
# Over roughly 33,000 sequences, “E-score (-0.5 to 0.5)” has its median near -0.015; the highest 2% begin near 0.3. This is one part of a sample in which the highest values are shown more often than they occur.
# Target: T1, Abf1 (UniProt P14164)
# T1 sequence: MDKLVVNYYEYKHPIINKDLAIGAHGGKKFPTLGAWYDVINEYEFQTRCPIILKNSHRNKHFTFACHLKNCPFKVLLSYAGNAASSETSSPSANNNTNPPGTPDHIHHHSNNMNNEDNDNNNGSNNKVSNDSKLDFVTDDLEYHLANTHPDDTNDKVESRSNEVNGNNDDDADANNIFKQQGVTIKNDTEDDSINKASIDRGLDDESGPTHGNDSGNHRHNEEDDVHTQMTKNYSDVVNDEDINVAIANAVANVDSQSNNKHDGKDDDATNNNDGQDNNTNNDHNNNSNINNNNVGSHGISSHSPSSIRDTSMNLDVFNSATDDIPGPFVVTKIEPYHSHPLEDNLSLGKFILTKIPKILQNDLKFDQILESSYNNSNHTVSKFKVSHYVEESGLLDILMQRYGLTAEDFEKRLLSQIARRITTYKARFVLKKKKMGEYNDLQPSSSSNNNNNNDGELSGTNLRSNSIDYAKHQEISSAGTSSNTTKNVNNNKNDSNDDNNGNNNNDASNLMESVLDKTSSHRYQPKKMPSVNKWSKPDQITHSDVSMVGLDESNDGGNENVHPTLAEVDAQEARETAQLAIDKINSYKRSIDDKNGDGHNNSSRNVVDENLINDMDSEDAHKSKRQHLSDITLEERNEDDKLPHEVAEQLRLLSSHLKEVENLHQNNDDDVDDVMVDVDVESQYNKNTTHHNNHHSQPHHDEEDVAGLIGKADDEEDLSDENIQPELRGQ
# Assay: PBM E-score (8-mer binding enrichment) (E-score (-0.5 to 0.5)); higher = stronger / more preferred TF binding
# Conditions: protein concentration: 200 nM; construct: GST-full length
# Outline: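 PURExpress in vitro transcription/translation supplied GST-tagged yeast transcription factors, either full-length or DNA-binding domain. Applied at about 100-200 nM to universal all-10-mer Agilent arrays double-stranded by primer extension, the bound protein was detected with fluorescent anti-GST. E-scores, modified Wilcoxon-Mann-Whitney statistics, were given by the Universal PBM Analysis Suite to ungapped eight-base words pooled with their reverse complements after masliner normalisation.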
row,Sequence,PBM E-score
1,GCCATAGC,-0.055
2,CTGACTCC,-0.131
3,ACGAACGG,0.312
4,TCCGTGAA,0.238
5,AAATCACC,0.336
6,ACGACCGC,0.041
7,ATGATGAA,0.306
8,CCCTACCA,0.0127
9,ACGATAAG,0.243
10,TTCATCAA,0.041
11,TGGGACAA,0.0227
12,AATCGTGA,0.175
13,ATGTACGG,0.241
14,GTGACGAA,0.315
15,CACTATGA,-0.138
16,GGAGTGAA,-0.0623
17,CAGCTCCA,-0.238
18,ACTGGCCG,-0.142
19,CCTCTATC,-0.0168
20,CCCAGAAC,-0.144
21,GGACGTGA,0.0158
22,AACACTTG,-0.0627
23,TACGCGCA,0.0188
24,GGTTCGTA,0.14
25,TGGTGACA,0.357

row,Sequence,PBM E-score
1,GGTGACAC,0.238
2,CAATACGG,0.228
3,CGCCGTAG,0.209
4,GAATTGGA,-0.016
5,GATCGTCA,0.277
6,ATAAATAT,0.316
7,ACGATGAT,0.322
8,CCGCCGTA,0.0615
9,CAAATCCC,-0.184
10,ACGCAGCG,-0.162
11,CACAACCC,-0.194
12,TAGCGAAA,-0.00307
13,AAAGTGGC,-0.118
14,CGTGATCA,0.379
15,ATGACAAG,0.282
16,GAATGACA,0.311
17,GCCCTACC,-0.149
18,CGCAGATA,0.0501
19,CTTGATAA,0.138
20,AGAAGACT,-0.0993
21,ACGTGTGA,0.213
22,CATGACGG,0.0231
23,AAGTGCCA,-0.105
24,ACGAATGA,0.304
25,ACGTCGTA,0.228

row,Sequence,PBM E-score
1,TGACATCA,0.274
2,CATGCGGC,-0.229
3,GGTATTTA,0.0301
4,AATGATAT,0.436
5,CTACGAAG,0.215
6,GGTAATAC,0.099
7,GGTACGTA,0.0572
8,GCGTCGGA,-0.111
9,CATCACGA,0.0436
10,GTAGGGTA,0.0591
11,ACTTCAGC,-0.124
12,GACACGGA,0.167
13,CCTCGTAA,0.131
14,AAGACAAA,0.127
15,CATCGTCC,0.137
16,AGTTGTGC,-0.108
17,CCCCCAGA,-0.326
18,GTGACATA,0.43
19,ACATCATC,0.328
20,GGACGATA,0.268
21,CTATCATA,0.143
22,GGTACAAA,0.0902
23,AAATTCGG,0.0545
24,GTGATTTA,0.317
25,CATCACCA,0.176

row,Sequence,PBM E-score
1,TAAAGACA,-0.183
2,CGCCGTTC,0.331
3,AATTGTCA,0.335
4,GACGCCTC,-0.0456
5,AACTCTAT,-0.096
6,GCAGACGA,0.174
7,CCAAAAGC,-0.0875
8,ATAATCAC,0.331
9,ACGAAGTG,0.301
10,GGTGACCA,0.0526
11,CGACTATA,0.129
12,ATACGATG,0.261
13,CCTCGTGA,0.363
14,CCTCTGAG,-0.215
15,GGATATAC,-0.053
16,CCTTCGTA,0.292
17,ACGTAGAA,0.108
18,AAGGTTCT,-0.189
19,GTTGACAA,0.16
20,GTGCACGA,0.187
21,CGTACGGA,0.355
22,ATTATGGG,0.00349
23,GTATGAGA,0.145
24,GTGAAAAC,0.138
25,AAACGATA,0.376

row,Sequence,PBM E-score
1,AAATGACC,0.215
2,CGTGTGGC,0.0664
3,AGATCATG,0.262
4,AATGTCAG,-0.169
5,GATCAACC,0.005
6,ATGCAGCG,-0.174
7,GTCGTTGA,0.327
8,CACGATCG,0.339
9,CGTACGCA,0.217
10,GGTCATTA,0.134
11,CAATGACA,0.214
12,GGTTAACA,-0.138
13,TACTAATA,0.0826
14,CAGTAATA,0.304
15,AATGATGT,0.325
16,ATAACCCA,-0.0314
17,GATGGGCA,-0.0389
18,ACGGCTAC,0.0914
19,AACCAGAA,0.0884
20,ACGACAAC,0.265
21,CAAATGAC,0.144
22,CTAGCTGC,-0.114
23,AAAACGAG,0.0711
24,CTGATAAC,0.167
25,CTGTCACC,0.174

row,Sequence,PBM E-score
1,TATATTAA,0.167
2,GGGACGAA,0.0455
3,CTGCCATA,-0.0819
4,CGTCACTC,0.173
5,CCTGACGA,0.214
6,GTCCTATA,-0.0768
7,TGTACGAA,0.427
8,GATCGTAC,0.151
9,CGATAACA,0.106
10,CAACCTCA,-0.0877
11,CAGCAGGA,-0.0545
12,CCCGTACC,0.182
13,AAAGGGAA,-0.0729
14,AATCATCA,0.317
15,AGCACTAG,0.0299
16,TAACGACA,0.31
17,GCCGACGA,0.176
18,AAATGATA,0.409
19,CGAGGTTA,-0.00406
20,GCGTACAA,0.197
21,AGGACATG,-0.0301
22,AATGAAAT,0.166
23,AGAGTGAT,0.387
24,AACCCTAA,0.00952
25,CATCACTC,0.385

row,Sequence,PBM E-score
1,ACGAAACC,0.196
2,ACGTATCG,0.212
3,GTAGATAC,0.0486
4,GTACACGA,0.362
5,CAGTGACA,0.3
6,CTCTTGTC,0.024
7,AGCTAGGG,-0.309
8,AATGACAG,0.16
9,GGATAAAA,0.158
10,AATGACAA,0.397
11,TCTTCTCA,0.0808
12,AGTGAGAT,0.147
13,CTCCTGAC,0.0261
14,GCACGACC,0.0772
15,GCGGCGAA,-0.106
16,ATGGTGGC,-0.387
17,AGTGATAT,0.442
18,AGTATATC,0.0567
19,TAAGGAAA,-0.0606
20,ATCGCGAG,0.138
21,CATGGAGG,-0.286
22,CCGATATC,0.21
23,AAAGGATT,-0.105
24,CGTGTGAC,0.11
25,CCGTGTGA,0.301
